FBW7 activator: human FBW7 E3 ligase activation, primary screen | normalized activity (activation), % at 26.1 µM | Q969H0 | AlphaScreen FBW7–phospho-cyclin E peptide binding, activator screen | 650,000 compounds, 0.13% hits; in the data active = normalized activity above about 1.9%;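 also: purified mutant Fbw7 with reduced substrate affinity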
MITF primary: inhibitors of human MITF; AlphaScreen MITF homodimerization, bead proximity signal; AID 1259374; 650,000 compounds, 0.91% hits; O75030; inhibition, % at 2.6 µM; in the data active = inhibition above about 50%;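 also: 0% = vehicle wells with protein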
TEAD-YAP inh: TEAD-YAP interaction inhibition; HEK-TIYL cells, TEAD-Gal4/YAP UAS-luciferase luminescence; inhibition, % at 9.12 µM; 640,000 compounds, 1.4% hits; in the data active = inhibition above about 32%;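 also: 0% = median of test compound wells and 100% = reference inhibitor wells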
GPR151 activ: human GPR151 activation; Q8TDV0; PathHunter beta-arrestin GPR151 cells, luminescence; activation, % at 11.2 µM; 650,000 compounds, 1% hits; in the data active = activation above about 4.9%;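 also: 0% = median of compound wells and 100% = cells with positive control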
Target sequence (Q8TDV0 whole entry, looked up): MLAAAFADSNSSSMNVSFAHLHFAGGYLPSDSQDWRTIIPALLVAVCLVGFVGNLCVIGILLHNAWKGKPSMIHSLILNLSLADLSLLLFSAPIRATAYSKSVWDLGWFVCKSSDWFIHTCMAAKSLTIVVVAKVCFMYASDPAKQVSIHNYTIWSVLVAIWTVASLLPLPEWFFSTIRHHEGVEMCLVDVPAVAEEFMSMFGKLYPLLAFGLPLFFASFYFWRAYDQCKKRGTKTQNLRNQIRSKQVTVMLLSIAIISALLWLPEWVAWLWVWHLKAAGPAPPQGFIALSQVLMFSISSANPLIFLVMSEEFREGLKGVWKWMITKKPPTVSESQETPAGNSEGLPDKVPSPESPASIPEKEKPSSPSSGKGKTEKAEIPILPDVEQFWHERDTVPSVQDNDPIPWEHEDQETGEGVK
GPR151 confirm: confirmation of human GPR151 activators; shares compounds with GPR151 activ; GPR151 PathHunter beta-arrestin cells, luminescence, 90 min; % of EA-reagent control over plate median; activation, % at 11.2 µM; 6,700 tested, under 10 active; AID 1508609;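 active = mean percent activation across replicates above the confirmation screen cutoff of 4.91%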
GPR119 counter: GPR119 activation, counter-screen for GPR151 activators. shares compounds with GPR151 activ. 6,700 compounds, 0.3% hits. AID 1508611. GPR119 PathHunter beta-arrestin cells, luminescence, 90 min; 0 = compound-well median, 100 = enzyme-acceptor control. activation, % at 11.2 µM;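 active = mean percent activation in the counterscreen above 29.09%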;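 also: counterscreen on off-target GPR119 to flag nonselective hits from the GPR151 activator screen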
* marks the source's active call; other numbers are inactive results; / = not tested or not shown. A selection: hits, their analogues and other compounds. The true share with any hit is near 3.5%.

SMILES	FBW7 activator	MITF primary	TEAD-YAP inh	GPR151 activ	GPR151 confirm	GPR119 counter
COCCCNc1nc2nonc2nc1N(C)Cc1ccc(F)cc1	0	8	-2	5.8*	1	5
COc1ccccc1CNS(=O)(=O)c1cccc2nonc12	0	6	-1	1	/	/
O=C(NCc1n[nH]c(=S)n1-c1cccc(C(F)(F)F)c1)c1ccc(S(=O)(=O)N2CCCCC2)cc1	0	8	8	5.4*	1	16
Cc1cc(Nc2ccc(Oc3ccccc3)cc2)nc(Nc2ccccn2)n1	0	-12	-15	5.9*	0	-2
Nc1nonc1-n1nnc(CN2CCOCC2)c1C(=O)NNC(=O)CCc1ccccc1	0	36	5	-1	/	/
COc1ccc(N2CCN(C(=O)CN3CCN(c4cc(Cl)ccc4C)CC3)CC2)cc1	0	-1	-3	7.2*	0	6
CC(=O)c1nn(-c2ccc([N+](=O)[O-])cc2)c(=Nc2cccc3ccccc23)s1	0	4	17	-1	/	/
Cc1ccc2c(c1)/C(=C\c1ccc(Br)cc1)c1cc3ccccc3nc1-2	0	-2	5	6.1*	-1	-8
COc1ccccc1CN[C@H]1C[C@H]2C(=O)N[C@@H](CC(C)C)C(=O)N2C1	0	-13	-12	6.1*	2	11
CC1C(=O)Nc2ccc(S(=O)(=O)Nc3ccc(F)cc3F)cc2NC1=O (stereo not given)	0	12	-1	0	/	/
Nc1nnnn1/N=C\C=C\c1ccccc1	0	10	-17	9.2*	-1	-6
Cc1ccc2c(c1)OCC(c1nc3ccc(-c4ccncc4)cc3[nH]1)O2 (stereo not given)	0	10	-7	5.1*	0	-2
CCCc1cc(=O)oc2cc(OCC(=O)OC)ccc12	0	5	7	0	/	/
O=C(CC1(O)C(=O)N(Cc2ccccc2)c2ccccc21)c1ccccc1 (stereo not given)	0	5	1	-1	/	/
N/C(=N\OC(=O)CCCN1C(=O)c2ccccc2C1=O)c1ccccn1	0	1	1	5.3*	2	1
CC(C)C[C@@H]1NC(=O)[C@@H]2C[C@H](NC(=O)Nc3cccc(C(F)(F)F)c3)CN2C1=O	0	-24	-12	12*	-1	1
Cc1cc2nc3s/c(=C/c4ccc(Cl)cc4Cl)c(=O)n3c2cc1C	0	-4	-4	-1	/	/
Cn1cccc1C(=O)OCC(=O)NC(=O)NCc1ccccc1	0	7	3	6.2*	2	13
COc1ccc(CN2CCc3nnc(CNC(=O)c4ccccn4)n3CC2)cc1C	0	-3	2	0	/	/
Cc1nn(C(=O)Cn2ccc([N+](=O)[O-])n2)c(C)c1I	1	3	5	5.3*	0	1
C=CCn1c(/C=C(/C(=O)Oc2ccccc2)c2ccccc2)nc2ccccc21	0	6	0	2	/	/
CCN(CC)C(=O)CN1C(=O)C(O)(CC(=O)c2ccccc2)c2ccccc21 (stereo not given)	1	11	5	7.6*	0	1
CC(=O)N1CCSc2cc(S(=O)(=O)Nc3ccc(Cl)cc3)ccc21	0	1	4	5.0*	0	2
COc1cc(C2C(C(=O)OC(C)(C)C)=C(C)NC3=C2C(=O)CC(C)(C)C3)ccc1O (stereo not given)	0	1	4	5.4*	0	-3
COc1cc(C2C(C(=O)OCc3ccccc3)=C(C)NC3=C2C(=O)CCC3)ccc1O (stereo not given)	0	-2	-4	5.5*	0	7
SMILES	FBW7 activator	MITF primary	TEAD-YAP inh	GPR151 activ	GPR151 confirm	GPR119 counter
c1ccc2c(c1)OC[C@@H](c1nc3ccc(-c4ccncc4)cc3[nH]1)O2	0	10	-35	0	/	/
Cc1cc(C(C)(C)C)cc(S(=O)(=O)Nc2ccc3c(c2)C(=O)NC3=O)c1C	0	-13	-11	6.2*	0	-6
CC1(Cc2cccc(C(N)=O)c2)C(=O)Nc2c(C(F)(F)F)cccc21 (stereo not given)	0	9	-7	1	/	/
CC(=O)N1CCSc2cc(S(=O)(=O)Nc3ccc(C(C)C)cc3)ccc21	0	-10	-10	0	/	/
COc1ccc(COC(=O)C2=C(C)NC3=C(C(=O)CC(C)(C)C3)C2c2ccc(O)c(OC)c2)cc1 (stereo not given)	0	10	4	0	/	/
COc1ccc(Cl)cc1NC(=O)N(C)Cc1c(C)nn(C)c1C	1	-15	-21	9.6*	1	-2
NC(=O)c1ccc(-c2nc(NCCN3CCOCC3)c3ncn(CCN4CCCC4=O)c3n2)cc1	0	3	2	-1	/	/
COc1ccc(O[C@H]2C=C[C@@H](c3ccccc3)O[C@@H]2COC(=O)CC/C(C)=N/O[C@@H](C)CN2CCCCc3nc(C)c(C)cc32)cc1	0	2	/	1	/	/
COc1cc(C)c(C)cc1S(=O)(=O)NC1CCCCC1C (stereo not given)	0	5	2	8.8*	0	8
O=C(O)C1CC=C(Cl)CC1C(=O)Nc1ccn[nH]1 (stereo not given)	0	-6	6	10.0*	0	0
O=C1C(=O)N(CCCOc2ccc(Cl)cc2)c2ccccc21	0	7	-17	1	/	/
O=C(NCC(O)CO)c1ccc2[nH]c3c(c2c1)CCCC3 (stereo not given)	0	16	-1	-2	/	/
C/C(CCC(=O)OC[C@H]1O[C@H](C#Cc2ccccc2)C=C[C@@H]1Oc1ccc(C)cc1)=N\O[C@H](C)CN1CCCc2nc(C)c(C)cc21	0	11	/	7.0*	0	-5
N#CC1=C(N)OC(c2ccccc2)=C(n2cnc([N+](=O)[O-])c2)C1c1cccnc1 (stereo not given)	0	-5	2	8.2*	-1	-4
CC(=O)N1CCSc2cc(S(=O)(=O)NC3CCCCC3)ccc21	0	-16	14	6.1*	1	2
CC1CCCCC1NC(=O)Cn1nc(-c2ccc(Cl)cc2)ccc1=O (stereo not given)	0	4	4	5.6*	1	-4
Cc1cc(N(CC(=O)NC2CCCCC2)S(C)(=O)=O)ccc1Br	0	-9	7	8.1*	1	10
Cc1ccc(C)c(NC(=O)CCS(=O)(=O)c2ccc3c(c2)OCC(=O)N3)c1	0	0	-5	0	/	/
Cc1ccc(C(=O)Nc2ccc(Br)cn2)cc1[N+](=O)[O-]	0	-7	-61	0	/	/
Cc1cc(C(=O)N2CCOCC2)c(C)o1	0	15	-8	0	/	/
CCCCNS(=O)(=O)c1ccc(OCC(=O)O)cc1	0	4	-11	-2	/	/
COC(=O)c1ccc(C2C(C(=O)OCc3ccc(OC)cc3)=C(C)NC3=C2C(=O)CC(C)(C)C3)cc1 (stereo not given)	0	23	5	5.2*	1	-10
CCOC(=O)COc1ccc2c(=O)c(Oc3cccc(OC)c3)coc2c1	0	2	3	5.3*	2	6
CC(=O)c1ccc(NC(=O)c2cnn3c(C(F)(F)F)cc(-c4ccco4)nc23)cc1	0	17	6	6.8*	0	-9
O=c1c2cc(-c3ccccc3)sc2ncn1-n1cccc1	0	9	-68	7.7*	0	3

Screens: PubChem, The Scripps Research Institute Molecular Screening Center
